Pol III holo inh: inhibitors of bacterial DNA polymerase III holoenzyme. reconstituted DNA polymerase III holoenzyme replication, biochemical. AID 603. Potency, µM (doses to about 57.1 µM). 71,000 tested, 0.25% active
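Reconstituted *E. coli* holoenzyme (0.35 nM Pol III, 1 nM beta, 154 nM SSB, 2 nM primase) was preincubated with compound for 15 min at RT. Synthesis on 1.4 nM ssM13Gori ran 35 min, then was stopped with PicoGreen/EDTA and read as dsDNA fluorescence.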
YjeE inh: inhibitors of E. coli YjeE (TsaE); Potency, µM; purified YjeE enzyme, qHTS inhibition assay; 71,000 tested, 0.05% active; P0AF67
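Purified YjeE (10 uM) with BODIPY Texas Red-labeled ADP probe (2 uM); compounds pin-transferred, 15 min at room temperature. Binding inhibition read as decreased fluorescence polarization; ADP titration as control.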
ERK AVP inh: vasopressin-driven ERK pathway inhibition | AID 995 | Potency, µM (highest dose often 57.5 µM), usual class: inhibitors | 72,000 tested, 0.99% active | HEK293-V1b, vasopressin-stimulated pERK AlphaScreen; also: nearly all actives have a fitted effect of over 55% in size
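V1b-HEK293 cells; cpd 30 min 37C; 25 nM vasopressin 5 min; lyse 10 min; AlphaScreen beads 5 hr RT. Normalized to DMSO basal and 25 nM vasopressin; AC50 by Hill fit.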
BRCT PPI green: inhibitors of human BRCA1 BRCT-phosphoprotein interaction (green fluorophore); P38398; BRCA1 BRCT-phosphopeptide binding, green fluorescence polarization; Potency, µM (top dose mostly 76.9 µM), most hits filed as inhibitors; 75,000 tested, 0.05% active
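Compounds were incubated for 12 min at room temperature with a complex of 100 nM fluorescein-tagged pBACH1 decapeptide and 250 nM His-tagged BRCT protein. Buffer was phosphate pH 7.3 with EDTA, DTT and Tween 20. Disruption of binding lowers the polarization signal.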
BRCT PPI red: inhibitors of human BRCA1 BRCT-phosphoprotein interaction (red fluorophore). P38398. BRCT-phosphopeptide binding, red fluorescence polarization. Potency, µM (doses to about 76.9 µM), most hits filed as inhibitors. 75,000 tested, 0.03% active. AID 892
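Rhodamine-labelled pBACH1 10-mer (100 nM) bound to BRCT domain (100 nM) at pH 7.3; compounds incubated 12 min room temperature, polarization read. Free peptide defines full inhibition; unlabelled decapeptide titrated as control.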
Large screens that a line does not name were inactive; ! = a repeat was not active. Rows were chosen to be rich in hits. Some 1.2% of all compounds tested hit in one or more screens of this group. Calls follow the shape of the dose curve; as a rule, active = well fitted curve in the direction sought with a large enough effect; inconclusive = small, poorly fitted or top-dose-only effect, or another doubt; inactive = no such curve, though single readings can be large; an effect the other way counts as inactive or inconclusive.

O=C(Nc1nc(-c2ccc(S(=O)(=O)N3CCCCCC3)cc2)cs1)c1cccs1	ERK AVP inh inconclusive
O=C(Nc1ccccc1)N1CC[C@@]2(CCCN(C(=O)c3cnccn3)C2)C1	none
O=C(Nc1nc(-c2nc3ccccc3s2)cs1)c1ccc(S(=O)(=O)N2CCOCC2)cc1	ERK AVP inh 3.2µM
Cc1cc(OCCCCCNCCO)cc(C)c1Cl	ERK AVP inh 40µM
COC(=O)C(C)Sc1nc2c(c(=O)[nH]c(=O)n2C)n1CCC(C)C (configuration not stated)	ERK AVP inh 32µM
CN1C2CC(OC(=O)C(CO)c3ccccc3)C[C@@H]1[C@H]1OC21 (some centres not stated)	none (no result: Pol III holo inh, YjeE inh)
Cn1cccc1C(=O)N1CCC2(CCCN(Cc3ccc(C#N)cc3)C2)CC1	none
COc1ccc(CC(=O)N2CC3(C)CC2CC(C)(C)C3)cc1OC (configuration not stated)	ERK AVP inh 32µM
COc1cccc(C(=O)Nc2nc(-c3ccc(S(=O)(=O)N4CCOCC4)cc3)cs2)c1	ERK AVP inh inconclusive
CCOc1ccc(/C=C/C(=O)c2cccs2)cc1	none (no result: Pol III holo inh, YjeE inh)
CCN1CCCC1Cn1c(-c2ccccc2)nc2c(N3CCOCC3)nc(C)nc21 (configuration not stated)	none
COc1ccccc1-c1ccc2ncnc(N(C)C)c2c1	none
CCN(CC)CC[n+]1ccc2c(C)c3[nH]c4ccc(O)cc4c3c(C)c2c1	Pol III holo inh 1.3µM
COc1ccc(OCC(=O)N2CC3(C)CC2CC(C)(C)C3)cc1 (configuration not stated)	none
COc1ccc(/C=C/C(=O)c2ccc(O)cc2O)cc1OC	ERK AVP inh 16µM (no result: Pol III holo inh, YjeE inh)
COc1ccc(/C=C/C(=O)c2ccc(O)cc2O)cc1	ERK AVP inh inconclusive (no result: Pol III holo inh, YjeE inh)
O=C1OCCC1Sc1nc2ccccc2n1-c1ccccc1 (configuration not stated)	ERK AVP inh 16µM
CCN(CC)CCOC(=O)c1c(C)oc2ccc(O)cc12	none
CCC(C)C(=O)OC1CC(C)C=C2C=CC(C)C(CCC3CC(O)CC(=O)O3)C21 (configuration not stated)	none (no result: Pol III holo inh, YjeE inh)
O=c1c(-c2ccc(O)cc2)coc2cc(O)cc(O)c12	ERK AVP inh inconclusive
C=C[C@@]1(C)CC(=O)[C@@]2(O)[C@@]3(C)[C@@H](O)CCC(C)(C)[C@@H]3[C@H](OC(=O)CCN(C)C)[C@H](OC(C)=O)[C@@]2(C)O1	ERK AVP inh 1µM
Nc1c(S(=O)(=O)O)cc(Nc2ccc(Nc3nc(Cl)nc(Nc4ccc(S(=O)(=O)O)cc4)n3)c(S(=O)(=O)O)c2)c2c1C(=O)c1ccccc1C2=O	Pol III holo inh 40µM, YjeE inh 50µM, ERK AVP inh inconclusive, BRCT PPI green inconclusive
COc1ccc(-c2c3c(nc4sc(C(=O)Nc5cc(C)on5)c(N)c24)CCC3)cc1	ERK AVP inh 7.9µM
O=C1c2ccccc2C(=O)c2c1ccc(N1C(=O)c3ccccc3C1=O)c2-c1c(N2C(=O)c3ccccc3C2=O)ccc2c1C(=O)c1ccccc1C2=O	none (no result: ERK AVP inh, BRCT PPI green, BRCT PPI red)
CCc1cccc(NC(=O)CS(=O)Cc2nc(-c3ccc(C)cc3)oc2C)c1 (configuration not stated)	ERK AVP inh 32µM
COc1cccc(Nc2ncc3nc(-c4ccccc4)c(=O)n(Cc4cccs4)c3n2)c1	none
O=C1O/C(=C\Br)CC[C@@H]1c1cccc2ccccc12	ERK AVP inh inconclusive
O=C(Nc1nc(-c2ccc(S(=O)(=O)N3CCCC3)cc2)cs1)c1cccs1	ERK AVP inh 16µM
COc1ccc(-c2nc(C#N)c(NCCc3ccccc3)o2)cc1	ERK AVP inh 16µM
c1ccc(C2=Nn3c(nnc3-c3cc(-c4ccccc4)n[nH]3)SC2)cc1	ERK AVP inh 25µM
Cc1cc2nnc(SC3CCOC3=O)n2c2ccccc12 (configuration not stated)	ERK AVP inh 16µM
COc1cccc(Cn2c(=O)c(-c3cc(F)cc(F)c3)nc3cnc(N(C)C)nc32)c1	none
COc1ccc(CCNC[C@H](O)c2ccc(O)cc2)cc1OC	none
CCOC(=O)c1ccccc1NC(=O)c1ccc(NS(C)(=O)=O)cc1	ERK AVP inh 25µM
Nc1nc(CN2CCN(c3ccccn3)CC2)nc(Nc2ccc(Cl)cc2)n1	ERK AVP inh 32µM
COc1ccc(-c2nc(C#N)c(NCCN(C)C)o2)cc1	none
CCOc1ccc(-c2nc(C#N)c(N3CCN(Cc4ccccc4)CC3)o2)cc1	ERK AVP inh 16µM
CCCCNC(=O)CS(=O)Cc1nc(-c2ccc(C)cc2)oc1C (configuration not stated)	none
COc1ccc(-c2nc(C#N)c(NCc3ccc(F)cc3)o2)cc1OC	ERK AVP inh 25µM
C[N+](C)(C)CCN[N@@+]1(C)CCCc2ccccc21	none
CCCCNc1nc(C)nc2c1nc(-c1ccccc1)n2CCCN(CC)CC	none
COc1ccc(CCNc2oc(COc3ccc(Br)cc3)nc2C#N)cc1OC	ERK AVP inh 20µM
Nc1ccccc1N=Nc1c(S(=O)(=O)O)cc2cc(S(=O)(=O)O)cc(O)c2c1O	Pol III holo inh 2.5µM
C(=N\c1c(-c2ccccc2)nc2n1CCS2)/c1ccccc1	ERK AVP inh 20µM
N[C@@H](C(=O)O)[C@@H]1C[C@H]1C(=O)O	none (no result: ERK AVP inh, BRCT PPI green, BRCT PPI red)
COc1ccc(C(=O)Nc2cc(C)on2)cc1	none
N#[N+]c1ccc(Nc2ccccc2)cc1	none
COc1ccc(-c2coc3cc(O)cc(O)c3c2=O)cc1	ERK AVP inh 16µM
COc1ccccc1-c1nnc2n1N=C(C)CS2	none
COC(=O)[C@@]1(Cc2ccccc2)[C@H]2c3cc(C(=O)N4CCCC4)n(CCO)c3C[C@H]2CN1C(=O)c1ccccc1	none
CC(C)N(CCC(=O)c1ccc2ccccc2c1)Cc1ccccc1	YjeE inh inconclusive, ERK AVP inh 32µM
Cc1c(O)ccc2c3c(c(=O)oc12)CCCC3	ERK AVP inh 16µM
Cc1ccc(-c2nnc3n2N=C(c2ccccc2)CS3)cc1	none (no result: ERK AVP inh)
COc1ccc(CNc2oc(-c3ccccc3)nc2C#N)cc1	ERK AVP inh 32µM
COC(=O)N1[C@H](C)C=C[C@]1(Cc1ccccc1)C(=O)NCc1ccc(N(C)C)cc1	none
Cc1nc2ncnn2c(Nc2ccc3c(c2)OCO3)c1Cc1ccccc1	ERK AVP inh 25µM
CC(C)C[C@@H](CC(=O)N[C@@H](CCC(=O)O)CC(=O)O)NC(=O)[C@@H]1CNCC[C@H]1NC(=O)C[C@@H](NC(=O)C[C@H](Cc1ccccc1)NC(=O)[C@@H]1CCCC[C@H]1N)C(C)C	none (no result: ERK AVP inh, BRCT PPI green, BRCT PPI red)
O=S(=O)(O)c1cc(S(=O)(=O)O)c2c(N=Nc3cccc4ccccc34)c(O)ccc2c1	ERK AVP inh inconclusive
Nc1ccc(O)c(C(=O)O)c1	Pol III holo inh 16µM!, BRCT PPI red inconclusive
N#Cc1cccc(-c2cc(NCc3cccs3)ncn2)c1	ERK AVP inh 13µM
CC1(C)CCC[C@@]2(C)[C@@H]1CC[C@]1(C)OC(=O)C[C@@H]21	none (no result: ERK AVP inh, BRCT PPI green, BRCT PPI red)
